Screening data: PubChem BioAssay, The Scripps Research Institute Molecular Screening Center
Cardiac RTF inh – cardiac RTF calcium desensitization; P19429+P45379; IANBD-labeled cardiac RTF, Ca2+ fluorescence; inhibition, % at 7.15 µM; 0.12% of 340,000 active;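 active = inhibition above the mean inhibition of all tested compounds plus 3 SD, cut at about 17% in these data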;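 also: assay run at fixed EC70 calcium of 1.6 mM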
RTF Ca sens act – cardiac RTF calcium sensitization; P19429+P45379; IANBD-labeled TnC RTF fluorescence at EC20 calcium; 0% EC20 calcium, 100% full calcium; activation, % at 7.2 µM; 0.24% of 340,000 active; AID 493008;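 active = activation above the mean over all tested compounds plus 3 SD, cut at about 30% in these data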;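 also: rise in fluorescence read as greater calcium sensitivity of cardiac thin filaments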
IDE inh – cellular human IDE inhibition; HEK cells, FAbetaB cleavage, fluorescence polarization; 0.41% of 320,000 active; inhibition, % at 5.59 µM; P14735;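 active = percent inhibition above the average of all tested compounds plus 3 SD, set per screening campaign, cut at about 16% in these data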;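 also: IDE supplied by intact live HEK cells; FP after avidin binding of uncleaved biotin substrate so inhibition keeps polarization high; 0% = DMSO wells and 100% = 60 µM reference IDE inhibitor Ii1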
Target sequence (P14735 whole entry, looked up): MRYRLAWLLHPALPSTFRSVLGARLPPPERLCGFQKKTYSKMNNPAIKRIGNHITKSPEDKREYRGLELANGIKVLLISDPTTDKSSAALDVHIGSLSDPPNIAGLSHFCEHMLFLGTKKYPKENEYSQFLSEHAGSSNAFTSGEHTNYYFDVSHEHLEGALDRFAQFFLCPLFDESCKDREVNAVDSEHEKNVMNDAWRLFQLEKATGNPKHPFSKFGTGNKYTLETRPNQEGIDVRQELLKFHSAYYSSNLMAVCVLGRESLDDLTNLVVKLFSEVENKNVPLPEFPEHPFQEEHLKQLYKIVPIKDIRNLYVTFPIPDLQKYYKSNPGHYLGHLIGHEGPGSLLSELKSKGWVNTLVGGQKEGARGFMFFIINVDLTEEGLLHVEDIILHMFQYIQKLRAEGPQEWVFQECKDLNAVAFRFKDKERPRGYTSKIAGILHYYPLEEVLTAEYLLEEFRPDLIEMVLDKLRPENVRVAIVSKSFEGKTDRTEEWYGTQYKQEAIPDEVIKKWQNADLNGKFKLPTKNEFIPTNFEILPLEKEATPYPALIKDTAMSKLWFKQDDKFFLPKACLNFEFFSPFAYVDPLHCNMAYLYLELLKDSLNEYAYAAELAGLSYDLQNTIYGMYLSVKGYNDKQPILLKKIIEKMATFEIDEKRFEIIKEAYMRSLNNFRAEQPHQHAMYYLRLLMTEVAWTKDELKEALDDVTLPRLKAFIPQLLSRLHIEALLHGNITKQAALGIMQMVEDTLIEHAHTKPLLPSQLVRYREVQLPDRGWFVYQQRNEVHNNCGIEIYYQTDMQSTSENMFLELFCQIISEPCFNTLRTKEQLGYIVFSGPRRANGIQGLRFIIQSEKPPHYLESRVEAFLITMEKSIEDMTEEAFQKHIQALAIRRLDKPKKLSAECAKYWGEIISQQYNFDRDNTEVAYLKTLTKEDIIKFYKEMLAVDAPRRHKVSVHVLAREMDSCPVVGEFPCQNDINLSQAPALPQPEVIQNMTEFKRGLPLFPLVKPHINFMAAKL
IDE act – boosts human insulin-degrading enzyme activity in HEK cells. P14735. FAbeta-B cleavage, fluorescence polarization; 0% vehicle, 100% cell-free pure enzyme wells. activation, % at 5.96 µM. 0.073% of 340,000 active. AID 493087;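 active = activation above the mean of all tested compounds plus 3 SD, set per screening campaign, cut at about 17% in these data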
IDE cell inh cf – cellular human IDE inhibition, confirmation; inhibition, % at 5.59 µM; 51% of 1,200 active; HEK cells, FAbetaB cleavage, fluorescence polarization; shares compounds with IDE inh;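 active = mean inhibition across triplicate wells above the cutoff set by the earlier primary insulin-degrading enzyme screen, cut at about 16% in these data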;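 also: 0% = DMSO wells and 100% = 60 µM reference IDE inhibitor Ii1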
HEK293 tox – counter-screen for IDE inhibitors: cytotoxicity in HEK cells. shares compounds with IDE inh. HEK293 cytotoxicity, ATP luminescence. inhibition, % at 5.59 µM. 28% of 1,200 active; in the data active = inhibition above about 22%;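 also: 0% = vehicle wells and 100% = reference cytotoxic drug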
* marks the source's active call; other numbers are inactive results; i = inactive; · = not tested or not shown. Shown are actives, neighbours in structure and some others; about 0.71% of the full set was active somewhere.

SMILES | Cardiac RTF inh | RTF Ca sens act | IDE inh | IDE act | IDE cell inh cf | HEK293 tox
O=C(CCCNC(=O)c1ccc(Cl)cc1)NCc1ccccc1F | 7 | -7 | -8 | 4 | · | ·
Cc1c(CCC(=O)NCC(=O)NCC(=O)O)c(=O)oc2cc3oc4c(c3cc12)CCCC4 | -8 | -2 | 24* | -12 | 12 | 11
COc1cc(/C=C2/SC(=NCc3ccccc3)N(Cc3ccccc3)C2=O)ccc1O | -3 | 9 | 38* | -38 | 57* | 15
CC(=O)N/N=C/c1cc(C(C)C)cc(/C=N/NC(C)=O)c1O | -17 | 10 | 23* | -46 | 35* | 4
Cc1cccc(N2CCN(C(=O)C3CCC(CNS(=O)(=O)c4cccs4)CC3)CC2)c1C (configuration not stated) | -5 | -2 | 21* | -9 | 3 | 52*
C=CCc1cccc(/C=C/c2cc(=O)c3ccccc3[nH]2)c1O | -2 | 9 | 17* | -29 | 3 | 11
Cc1ccc2nc(-c3ccccc3)cc(C(=O)NNC(=O)c3csc(N4CCOCC4)n3)c2c1 | -4 | -17 | 3 | 0 | · | ·
CCCCCCCCCCCC(=O)N/N=C/c1ccco1 | -1 | -1 | 0 | 3 | · | ·
COc1cc(/C=N/Nc2nc3ccccc3[nH]2)cc(OC)c1O | -2 | -2 | 18* | -1 | 1 | 24*
Cc1ccc(Cl)cc1N1CCN(C(=O)CCCn2c(=O)c3cccn3c3cccnc32)CC1 | -3 | 6 | 3 | -2 | · | ·
COc1ccc(C)cc1NCc1cc(=O)oc2cc(-c3ccccc3)c(O)cc12 | 8 | -1 | 20* | -12 | 5 | 19
N#C/C(=C\c1ccc(C#N)cc1)C(=O)c1ccccc1 | 3 | 1 | · | 3 | · | ·
COc1cccc(/C=N/Nc2nc3ccccc3n3cnnc23)c1 | -7 | 4 | -1 | 5 | · | ·
CN1CCN(NC(=O)Nc2cccc(Cl)c2Cl)CC1 | · | · | 2 | · | · | ·
O=C(O)C(c1ccccc1)N1C(=O)/C(=C\c2ccc(O)c(O)c2)SC1=S (configuration not stated) | -6 | -5 | 67* | -55 | 84* | 12
CCC(=O)Nc1ccc2c(c1)ncn2-c1ccc(C)cc1 | -2 | 3 | 3 | -1 | · | ·
CC(=O)Nc1ccc2c(c1)-c1ccc(F)cc1C2=O | -3 | -5 | · | 6 | · | ·
Cc1ccc(N(CC(O)CN2CCCCC2)S(=O)(=O)c2ccccc2)cc1 (configuration not stated) | -9 | -1 | 3 | 2 | · | ·
COc1ccc(C2C=C(Nc3ccccc3)C(=O)N2c2ccccc2)cc1OC (configuration not stated) | -1 | -2 | 17* | 0 | -1 | 23*
Cc1cc2cc(C(c3nnnn3Cc3ccccc3)N3CCc4ccccc43)c(=O)[nH]c2cc1C (configuration not stated) | -8 | 1 | 16* | 1 | 3 | 9
N#C/C(=C\c1ccc(N2CCCCC2)o1)C(N)=O | -58 | 56* | 32* | -50 | 50* | 10
C=CCN1C(=O)c2cccc3c(N4CCCCC4)ccc(c23)C1=O | -60 | 74* | 22* | -74 | 85* | 24*
CC1CCc2sc(C(=O)NCc3ccccn3)cc2C1 (configuration not stated) | -3 | 1 | 4 | -1 | · | ·
CC1CCCC(NC(=O)COC(=O)[C@@H](NC(=O)c2ccco2)C(C)C)C1C (some centres not stated) | -11 | -4 | -6 | -2 | · | ·
Cc1cccc(N2CCN(C(=O)CCCn3c(=O)c4cccn4c4cccnc43)CC2)c1C | 1 | -1 | 25* | -11 | 7 | 23*
SMILES | Cardiac RTF inh | RTF Ca sens act | IDE inh | IDE act | IDE cell inh cf | HEK293 tox
COc1ccc(S(=O)(=O)Nc2cccc(S(=O)(=O)N3CCCC3)c2)cc1OC | -1 | -1 | -1 | 4 | · | ·
Cc1[nH]n(-c2ccccc2)c(=S)c1C=Nc1cccc([N+](=O)[O-])c1 | -9 | 11 | 25* | -13 | 2 | 8
O=C(c1ccc(Cl)c(S(=O)(=O)NCc2cccnc2)c1)N1CCCC1 | -3 | 1 | 2 | 2 | · | ·
N#Cc1cc(Cl)c(N2CCOCC2)cc1C#N | -9 | 5 | 5 | 2 | · | ·
Cc1sc2ncnc(SCC(=O)NC(=O)c3cccn3C)c2c1C | -15 | 4 | 19* | -11 | 2 | 18
CCOc1ccc(S(=O)(=O)NCc2cccs2)cc1C(C)C | -22 | -7 | · | 4 | · | ·
CCN(CC)c1ccc(C(=O)O)cc1 | 10 | 1 | 6 | -2 | · | ·
O=c1c2ccccc2sn1-c1cc(S(=O)(=O)N2CCOCC2)ccc1N1CCCC1 | 3 | 5 | 51* | -36 | · | ·
O=C1/C(=C/c2ccccc2)Nc2ccccc21 | -14 | 9 | 28* | -13 | 32* | 6
C=CCNc1ncnc2c1[nH]c1ccc(C)cc12 | 4 | -9 | 30* | -18 | 15 | 35*
COc1ccc(S(=O)(=O)Cc2ccc(C(=O)NC(C)C)o2)cc1 | -8 | 0 | 0 | 3 | · | ·
S=C(Nc1ccccc1)Nc1nc2ccccc2n1CCOc1ccc(Br)cc1 | 6 | 0 | 26* | -11 | 9 | 10
CCc1sc(C(=O)Nc2cccc(-n3cnnn3)c2)cc1C | -11 | 0 | 32* | -19 | 19* | 19
Cc1cccc(C(=O)Nc2ccnc(-c3ccncc3)n2)c1 | 1 | 2 | 51* | -22 | 27* | 8
CC(=O)O[C@@H]1C[C@H]2C(C)(C)C(=O)C=C[C@]2(C)[C@H]2CC[C@@]3(C)[C@H](c4ccoc4)OC(=O)[C@H]4O[C@]43[C@@]21C | -9 | 4 | 18* | -41 | 7 | 58*
CN(C)c1ccc(/C=C(/C#N)C(=O)NCc2ccccc2)o1 | -98 | 69* | 97* | -126 | 122* | 9
Cc1cccc(N2CCN(C(=O)CSCc3c(C)noc3C)CC2)c1C | -2 | 0 | 17* | -3 | 0 | 65*
CCOc1cc(N2CCOCC2)c(OCC)cc1NC(=O)c1ccc(S(=O)(=O)N2CC(C)OC(C)C2)cc1 (configuration not stated) | -7 | -4 | · | 5 | · | ·
O=C(/C=C/c1ccc(N2CCC(c3ccccc3)=N2)cc1)c1ccccc1 | · | · | 112* | · | 63* | 15
COc1ccccc1C(=O)NCC(=O)OCCCOC(=O)CNC(=O)c1ccccc1OC | 5 | -1 | 5 | 4 | · | ·
CCOC(=O)/C(=C/C=C1\Sc2ccccc2N1CC)C(C)=O | -220 | 128* | 101* | -146 | 143* | 20
Cn1ncc2c(Nc3ccc4ccccc4c3)ncnc21 | -1 | -5 | 32* | -58 | 4 | 10
O=C(Nc1ccc(Cl)cc1)c1csc(Cc2ccccc2)n1 | -2 | 0 | -1 | 5 | · | ·
Cc1ccc(NC(=S)N2CCN(S(C)(=O)=O)CC2)cc1Cl | -1 | -2 | 0 | 1 | · | ·
Cc1ccc2[nH]c(=O)c(C(c3nnnn3Cc3ccccc3)N3CCc4ccccc43)cc2c1 (configuration not stated) | -5 | 1 | -1 | -1 | · | ·
COc1ccc(OC)c2c1C(=O)c1ccccc1C2=O | · | · | -7 | · | · | ·
